Screen size: about 5,500 compounds; about 2,000 (36%) were called active. Roughly 18% stayed inconclusive and do not appear here. Cut-off read from the data, not from the text of the source: active = normalized growth mostly below about 0.91 (no sharp cut-off); inconclusive = no clear call, values can overlap the other calls; inactive = mostly above about 0.92. The list shows a part of the results.
Experiment: chemical genetic growth profiling, strain panel (AID 1159580);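 note: tested at 20 µM; growth read once vehicle control cultures reached saturation at 30 °C; 1 = growth at the plate median or of vehicle wells; lower values mean less growth of the strain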
Conditions: growth OD
[1] = S. cerevisiae deletion strains, locus YCL061C, strain MRC1, stronger effect = lower value
[2] = S. cerevisiae deletion strains, locus YHR030C, strain SLT2, stronger effect = lower value

Measured: normalized growth

CCOC(CN(c1ccc(F)cc1)S(=O)(=O)c1ccc(F)cc1F)OCC
inactive: S. cerevisiae deletion strains, locus YAL013W, strain DEP1, stronger effect = lower value 1 | S. cerevisiae deletion strains, locus YBR229C, strain ROT2, stronger effect = lower value 1 | [1] 1.01 | S. cerevisiae deletion strains, locus YDL101C, strain DUN1, stronger effect = lower value 0.98 | S. cerevisiae deletion strains, locus YDL134C, strain PPH21, stronger effect = lower value 1.01 | S. cerevisiae deletion strains, locus YDR150W, strain NUM1, stronger effect = lower value 0.957 | S. cerevisiae deletion strains, locus YEL061C, strain CIN8, stronger effect = lower value 0.986 | S. cerevisiae deletion strains, locus YGR078C, strain PAC10, stronger effect = lower value 0.997 | [2] 0.936 | S. cerevisiae deletion strains, locus YHR087W, strain rtc3, stronger effect = lower value 1.03 | S. cerevisiae deletion strains, locus YJR043C, strain POL32, stronger effect = lower value 0.989 | S. cerevisiae deletion strains, locus YJR075W, strain HOC1, stronger effect = lower value 0.981 | S. cerevisiae deletion strains, locus YLR039C, strain RIC1, stronger effect = lower value 0.96 | S. cerevisiae deletion strains, locus YLR058C, strain SHM2 (second series), stronger effect = lower value 0.996 | S. cerevisiae deletion strains, locus YLR085C, strain ARP6, stronger effect = lower value 1.01 | S. cerevisiae deletion strains, locus YLR262C, strain YPT6, stronger effect = lower value 0.935 | S. cerevisiae deletion strains, locus YML094W, strain GIM5, stronger effect = lower value 0.999 | S. cerevisiae deletion strains, locus YMR219W, strain ESC1, stronger effect = lower value 0.994 | S. cerevisiae deletion strains, locus YMR263W, strain SAP30, stronger effect = lower value 0.987 | S. cerevisiae deletion strains, locus YMR307W, strain GAS1, stronger effect = lower value 0.731 | S. cerevisiae deletion strains, locus YNL153C, strain GIM3, stronger effect = lower value 1.01 | S. cerevisiae deletion strains, locus YNL298W, strain CLA4 (second series), stronger effect = lower value 1.01 | S. cerevisiae deletion strains, locus YNL322C, strain KRE1, stronger effect = lower value 0.995 | S. cerevisiae deletion strains, locus YNR030W, strain Alg12, stronger effect = lower value 0.993 | S. cerevisiae deletion strains, locus YOL006C, strain TOP1, stronger effect = lower value 1.03 | S. cerevisiae deletion strains, locus YPL055C, strain LGE1, stronger effect = lower value 1.04 | S. cerevisiae deletion strains, locus YPL241C, strain CIN2, stronger effect = lower value 1 | S. cerevisiae deletion strains, locus YPR135W, strain CTF4, stronger effect = lower value 1.02 | S. cerevisiae strains, strain wild type, stronger effect = lower value 0.991

C/C=C\C1=C(C(=O)O)N2C(=O)C(NC(=O)C(N)c3ccc(O)cc3)C2SC1 (stereo not drawn)
inactive: S. cerevisiae deletion strains, locus YAL021C, strain ccr4, stronger effect = lower value 0.983 | S. cerevisiae deletion strains, locus YAL026C, strain drs2, stronger effect = lower value 1.01 | S. cerevisiae deletion strains, locus YAL030W, strain snc1, stronger effect = lower value 1 | S. cerevisiae deletion strains, locus YBL061C, strain skt5, stronger effect = lower value 1.02 | S. cerevisiae deletion strains, locus YBR009C, strain hhf1, stronger effect = lower value 1.01 | S. cerevisiae deletion strains, locus YBR023C, strain chs3, stronger effect = lower value 1.01 | S. cerevisiae deletion strains, locus YBR171W, strain sec66, stronger effect = lower value 1.01 | S. cerevisiae deletion strains, locus YBR231C, strain swc5, stronger effect = lower value 1.01 | S. cerevisiae deletion strains, locus YBR279W, strain paf1, stronger effect = lower value 1 | S. cerevisiae deletion strains, locus YCL011C, strain gbp2, stronger effect = lower value 1 | S. cerevisiae deletion strains, locus YCL016C, strain dcc1, stronger effect = lower value 1 | [1] 1 | S. cerevisiae deletion strains, locus YCL069W, strain vba3, stronger effect = lower value 1.01 | S. cerevisiae deletion strains, locus YCR088W, strain abp1, stronger effect = lower value 1.01 | S. cerevisiae deletion strains, locus YDL005C, strain med2, stronger effect = lower value 1 | S. cerevisiae deletion strains, locus YDL040C, strain nat1, stronger effect = lower value 1.01 | S. cerevisiae deletion strains, locus YDR001C, strain nth1, stronger effect = lower value 1.01 | S. cerevisiae deletion strains, locus YDR069C, strain doa4, stronger effect = lower value 0.995 | S. cerevisiae deletion strains, locus YDR137W, strain rgp1, stronger effect = lower value 1.01 | S. cerevisiae deletion strains, locus YDR159W, strain sac3, stronger effect = lower value 0.987 | S. cerevisiae deletion strains, locus YDR195W, strain ref2 0.978 | S. cerevisiae deletion strains, locus YDR297W, strain sur2, stronger effect = lower value 1 | S. cerevisiae deletion strains, locus YDR334W, strain swr1, stronger effect = lower value 1.01 | S. cerevisiae deletion strains, locus YDR335W, strain msn5, stronger effect = lower value 1.01 | S. cerevisiae deletion strains, locus YDR392W, strain spt3, stronger effect = lower value 0.991 | S. cerevisiae deletion strains, locus YEL003W, strain gim4, stronger effect = lower value 1 | S. cerevisiae deletion strains, locus YEL037C, strain rad23, stronger effect = lower value 1.01 | S. cerevisiae deletion strains, locus YEL061C, strain CIN8 (second series), stronger effect = lower value 1 | S. cerevisiae deletion strains, locus YER015W, strain faa2, stronger effect = lower value 1 | S. cerevisiae deletion strains, locus YER016W, strain bim1, stronger effect = lower value 1.01 | S. cerevisiae deletion strains, locus YER111C, strain swi4, stronger effect = lower value 0.996 | S. cerevisiae deletion strains, locus YER155C, strain BEM2 (second series), stronger effect = lower value 1.01 | S. cerevisiae deletion strains, locus YFR010W, strain ubp6, stronger effect = lower value 1.02 | S. cerevisiae deletion strains, locus YGL167C, strain pmr1, stronger effect = lower value 1.01 | S. cerevisiae deletion strains, locus YGL173C, strain kem1, stronger effect = lower value 1 | S. cerevisiae deletion strains, locus YGL227W, strain vid30, stronger effect = lower value 1.01 | S. cerevisiae deletion strains, locus YGL240W, strain doc1, stronger effect = lower value 0.988 | S. cerevisiae deletion strains, locus YGL253W, strain hxk2, stronger effect = lower value 1.01 | S. cerevisiae deletion strains, locus YHR013C, strain ard1, stronger effect = lower value 0.997 | S. cerevisiae deletion strains, locus YHR027C, strain rpn1, stronger effect = lower value 0.993 | [2] 1.02 | S. cerevisiae deletion strains, locus YHR079C, strain IRE1, stronger effect = lower value 1.04 | S. cerevisiae deletion strains, locus YHR142W, strain chs7, stronger effect = lower value 1.03 | S. cerevisiae deletion strains, locus YJL092W, strain hpr5, stronger effect = lower value 1.01 | S. cerevisiae deletion strains, locus YJL095W, strain BCK1 (second series), stronger effect = lower value 0.998 | S. cerevisiae deletion strains, locus YJL095W, strain BCK1, stronger effect = lower value 0.997 | S. cerevisiae deletion strains, locus YJL115W, strain asf1, stronger effect = lower value 0.999 | S. cerevisiae deletion strains, locus YJL129C, strain trk1, stronger effect = lower value 1.02 | S. cerevisiae deletion strains, locus YJL154C, strain vps35, stronger effect = lower value 1.01 | S. cerevisiae deletion strains, locus YJL164C, strain tpk1, stronger effect = lower value 1.02 | S. cerevisiae deletion strains, locus YJL166W, strain qcr8, stronger effect = lower value 1 | S. cerevisiae deletion strains, locus YJR066W, strain TOR1, stronger effect = lower value 0.982 | S. cerevisiae deletion strains, locus YKL160W, strain elf1, stronger effect = lower value 1 | S. cerevisiae deletion strains, locus YKR026C, strain gcn3, stronger effect = lower value 1 | S. cerevisiae deletion strains, locus YKR091W, strain srl3, stronger effect = lower value 1 | S. cerevisiae deletion strains, locus YLL001W, strain dnm1, stronger effect = lower value 1.01 | S. cerevisiae deletion strains, locus YLL026W, stronger effect = lower value 0.999 | S. cerevisiae deletion strains, locus YLL041C, strain sdh2, stronger effect = lower value 1.03 | S. cerevisiae deletion strains, locus YLR027C, strain aat2, stronger effect = lower value 1.01 | S. cerevisiae deletion strains, locus YLR113W, strain HOG1, stronger effect = lower value 0.957 | S. cerevisiae deletion strains, locus YLR221C, strain rsa3, stronger effect = lower value 1 | S. cerevisiae deletion strains, locus YLR258W, strain gsy2, stronger effect = lower value 1.02 | S. cerevisiae deletion strains, locus YLR262C, strain YPT6 (second series), stronger effect = lower value 1.01 | S. cerevisiae deletion strains, locus YLR320W, strain mms22, stronger effect = lower value 1.02 | S. cerevisiae deletion strains, locus YLR342W, strain FKS1, stronger effect = lower value 1 | S. cerevisiae deletion strains, locus YLR357W, strain rsc2, stronger effect = lower value 1.01 | S. cerevisiae deletion strains, locus YLR370C, strain arc18, stronger effect = lower value 1.02 | S. cerevisiae deletion strains, locus YLR384C, strain iki3, stronger effect = lower value 1.02 | S. cerevisiae deletion strains, locus YML120C, strain ndi1, stronger effect = lower value 1.02 | S. cerevisiae deletion strains, locus YMR058W, strain fet3, stronger effect = lower value 1.01 | S. cerevisiae deletion strains, locus YMR125W, strain sto1, stronger effect = lower value 1.02 | S. cerevisiae deletion strains, locus YMR129W, stronger effect = lower value 1.01 | S. cerevisiae deletion strains, locus YMR205C, strain PFK2, stronger effect = lower value 1.02 | S. cerevisiae deletion strains, locus YMR231W, strain pep5, stronger effect = lower value 1 | S. cerevisiae deletion strains, locus YNL071W, strain lat1, stronger effect = lower value 1.01 | S. cerevisiae deletion strains, locus YNL183C, strain NPR1, stronger effect = lower value 0.959 | S. cerevisiae deletion strains, locus YNL209W, strain ssb2, stronger effect = lower value 0.997 | S. cerevisiae deletion strains, locus YNL248C, strain rpa49, stronger effect = lower value 1.02 | S. cerevisiae deletion strains, locus YNL322C, strain KRE1 (second series), stronger effect = lower value 0.994 | S. cerevisiae deletion strains, locus YNR049C, strain mso1, stronger effect = lower value 1.03 | S. cerevisiae deletion strains, locus YOR001W, strain rrp6, stronger effect = lower value 1.02 | S. cerevisiae deletion strains, locus YOR070C, strain gyp1, stronger effect = lower value 1.01 | S. cerevisiae deletion strains, locus YOR080W, strain dia2, stronger effect = lower value 1.01 | S. cerevisiae deletion strains, locus YOR083W, strain WHI5, stronger effect = lower value 1.01 | S. cerevisiae deletion strains, locus YOR106W, strain vam3, stronger effect = lower value 0.997 | S. cerevisiae deletion strains, locus YOR231W, strain MKK1, stronger effect = lower value 1.01 | S. cerevisiae deletion strains, locus YOR265W, strain rbl2, stronger effect = lower value 1.02 | S. cerevisiae deletion strains, locus YOR270C, strain vph1, stronger effect = lower value 1.04 | S. cerevisiae deletion strains, locus YOR290C, strain snf2, stronger effect = lower value 1 | S. cerevisiae deletion strains, locus YPL051W, strain arl3, stronger effect = lower value 1.01 | S. cerevisiae deletion strains, locus YPL078C, strain atp4, stronger effect = lower value 1.02 | S. cerevisiae deletion strains, locus YPL106C, strain sse1, stronger effect = lower value 1 | S. cerevisiae deletion strains, locus YPL240C, strain hsp82, stronger effect = lower value 1.01 | S. cerevisiae deletion strains, locus YPL256C, strain CLN2, stronger effect = lower value 1.04
